According to the supplement of paper PMC10849652:
The full data set covers some 7,900 targets. This sample favours those with a hit. About 0.6% of all pairs of compound and target were hits. Values without a mark were called inactive.

Columns and labels:
Test in all cases: log2 fold change, soluble protein after heating vs DMSO (PISA); higher = thermal stabilisation; K562 cells, 10 uM, 30 min; active = over 0.2 and 3.5 SD of the protein, either way, in both replicates (recomputed)
[1] = compound: CS(=O)(=O)c1ccc(-c2cnc(N)c(C(=O)Nc3ccccc3)n2)cc1
Summary of the method: (§1)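 Values are thermal stability changes relative to control samples and are taken from duplicates. They are stated as log2 fold changes. Before quantification by TMTpro 16plex LC-MS/MS with equalised channel sums, K562 cells at 2×10^6 cells/mL were treated with 10 μM compound for 30 min, heated in aliquots for 3 min across 48°C-58°C, pooled, extracted in PBS with 0.5% NP-40 at 4°C, and centrifuged at 21,000xg for 90 min to give the soluble supernatant.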

[2] = compound: C[C@@H](Oc1cc(-c2cnn(C3CCNCC3)c2)cnc1N)c1c(Cl)ccc(F)c1Cl [crizotinib]
Summary of the method: as §1

[3] = compound: C[C@@H]1COCCN1C2=NC(=NC(=C2)C3(CC3)S(=O)(=O)C)C4=C5C=CNC5=CC=C4
Summary of the method: as §1

[4] = compound: C[C@H](C1=CC=C(C=C1)C(=O)NC2=C3C=CNC3=NC=C2)N
Summary of the method: as §1

[5] = compound: C[C@H](Nc1ncnc2nc[nH]c12)c1cc2cccc(Cl)c2c(=O)n1-c1ccccc1 [duvelisib]
Summary of the method: as §1

[6] = compound: Cc1cc(Nc2cc(CN3CCOCC3)c3nc(C)c(Cc4ccc(Cl)cc4F)n3n2)n[nH]1 [gandotinib]
Summary of the method: as §1

[7] = compound: Cc1cc(Nc2cc(N3CCN(C)CC3)nc(Sc3ccc(NC(=O)C4CC4)cc3)n2)n[nH]1 [tozasertib]
Summary of the method: as §1

[8] = compound: Cc1cc(SCc2sc(-c3ccc(C(F)(F)F)cc3)nc2C)ccc1OCC(=O)O
Summary of the method: as §1

[9] = compound: Cc1ccc(-n2nc(C(C)(C)C)cc2NC(=O)Nc2ccc(OCCN3CCOCC3)c3ccccc23)cc1 [doramapimod]
Summary of the method: as §1

[10] = compound: Cc1ccc(C(=O)N(CCCN)[C@@H](c2nc3cc(Cl)ccc3c(=O)n2Cc2ccccc2)C(C)C)cc1 [ispinesib]
Summary of the method: as §1

[11] = compound: Cc1ccc(NC(=O)c2ccc(CN3CC[C@H](N(C)C)C3)c(C(F)(F)F)c2)cc1Nc1nccc(-c2cncnc2)n1 [bafetinib]
Summary of the method: as §1

[12] = compound: Cc1cccc(CC(=O)N2CCc3c2ccc(-c2cn(C)c4ncnc(N)c24)c3F)n1
Summary of the method: as §1

[13] = compound: Cc1cn(-c2cc(NC(=O)c3ccc(C)c(Nc4nccc(-c5cccnc5)n4)c3)cc(C(F)(F)F)c2)cn1 [nilotinib]
Summary of the method: as §1

[14] = compound: Cc1nc(Nc2n[nH]c3c2CN(C(=O)N[C@H](CN(C)C)c2ccccc2)C3(C)C)c2sccc2n1
Summary of the method: as §1

[15] = compound: Cc1nc(Nc2ncc(C(=O)Nc3c(C)cccc3Cl)s2)cc(N2CCN(CCO)CC2)n1 [dasatinib]
Summary of the method: as §1

[16] = compound: Cc1ncc(-c2ccnc(Nc3ccc(S(C)(=O)=O)cc3)n2)n1C(C)C
Summary of the method: as §1

[17] = compound: Cn1cc(-c2ccc3c(c2)CCN3C(=O)Cc2cccc(C(F)(F)F)c2)c2c(N)ncnc21
Summary of the method: as §1

[18] = compound: Cn1cc(-c2ccc3nnc(C(F)(F)c4ccc5ncccc5c4)n3n2)cn1
Summary of the method: as §1

[19] = compound: Cn1cncc1[C@@](N)(c1ccc(Cl)cc1)c1ccc2c(c1)c(-c1cccc(Cl)c1)cc(=O)n2C [tipifarnib]
Summary of the method: as §1

[20] = compound: FC(F)(F)c1ccc(/C=C/c2nc(COc3ccc(CCCCn4ccnn4)cc3)co2)cc1 [mubritinib]
Summary of the method: as §1

Sequence of UniProt Q8N1G2 (Q8N1G2 whole entry, looked up): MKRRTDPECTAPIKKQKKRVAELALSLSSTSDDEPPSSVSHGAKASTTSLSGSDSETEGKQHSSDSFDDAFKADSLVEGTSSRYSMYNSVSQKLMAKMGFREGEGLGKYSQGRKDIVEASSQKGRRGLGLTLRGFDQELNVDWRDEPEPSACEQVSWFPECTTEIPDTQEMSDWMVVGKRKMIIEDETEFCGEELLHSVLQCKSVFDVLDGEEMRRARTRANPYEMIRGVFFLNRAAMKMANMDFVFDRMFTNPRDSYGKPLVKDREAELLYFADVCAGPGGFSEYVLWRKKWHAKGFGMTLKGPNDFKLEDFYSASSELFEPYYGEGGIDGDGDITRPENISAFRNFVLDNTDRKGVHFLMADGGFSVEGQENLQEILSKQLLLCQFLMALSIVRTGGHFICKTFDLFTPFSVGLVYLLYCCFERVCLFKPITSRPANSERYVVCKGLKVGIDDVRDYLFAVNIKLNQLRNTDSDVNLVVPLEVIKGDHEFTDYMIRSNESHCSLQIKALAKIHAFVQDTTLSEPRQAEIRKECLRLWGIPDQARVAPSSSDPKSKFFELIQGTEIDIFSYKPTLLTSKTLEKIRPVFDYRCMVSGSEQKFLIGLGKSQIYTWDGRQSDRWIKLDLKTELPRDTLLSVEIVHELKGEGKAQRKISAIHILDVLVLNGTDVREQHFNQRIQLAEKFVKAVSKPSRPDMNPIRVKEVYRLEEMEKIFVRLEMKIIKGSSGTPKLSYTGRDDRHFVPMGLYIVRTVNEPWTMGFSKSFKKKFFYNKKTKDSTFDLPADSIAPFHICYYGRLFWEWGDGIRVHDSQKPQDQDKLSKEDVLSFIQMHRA
Sequence of UniProt Q99807 (Q99807 whole entry, looked up): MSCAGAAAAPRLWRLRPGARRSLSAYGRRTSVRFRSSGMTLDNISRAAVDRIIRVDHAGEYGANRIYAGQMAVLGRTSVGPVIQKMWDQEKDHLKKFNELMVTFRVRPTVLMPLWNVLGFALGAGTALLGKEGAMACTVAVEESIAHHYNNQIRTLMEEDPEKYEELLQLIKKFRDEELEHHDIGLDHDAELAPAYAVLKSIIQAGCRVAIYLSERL
Sequence of UniProt Q8N668 (Q8N668 whole entry, looked up): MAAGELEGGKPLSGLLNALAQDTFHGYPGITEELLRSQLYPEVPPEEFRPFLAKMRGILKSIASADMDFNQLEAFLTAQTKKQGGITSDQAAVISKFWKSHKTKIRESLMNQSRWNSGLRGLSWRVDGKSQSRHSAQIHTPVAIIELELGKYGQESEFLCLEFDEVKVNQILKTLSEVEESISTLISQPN
Sequence of UniProt Q5BKX5 (Q5BKX5 whole entry, looked up): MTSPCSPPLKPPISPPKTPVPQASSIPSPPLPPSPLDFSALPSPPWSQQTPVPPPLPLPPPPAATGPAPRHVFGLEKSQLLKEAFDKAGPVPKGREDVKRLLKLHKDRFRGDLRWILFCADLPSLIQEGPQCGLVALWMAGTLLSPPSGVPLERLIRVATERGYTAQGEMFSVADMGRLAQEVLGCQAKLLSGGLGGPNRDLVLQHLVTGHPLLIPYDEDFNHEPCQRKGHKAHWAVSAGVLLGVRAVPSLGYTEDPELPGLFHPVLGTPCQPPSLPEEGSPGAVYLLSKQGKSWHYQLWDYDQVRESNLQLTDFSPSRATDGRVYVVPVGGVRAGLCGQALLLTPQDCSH
Sequence of UniProt P12277 (P12277 whole entry, looked up): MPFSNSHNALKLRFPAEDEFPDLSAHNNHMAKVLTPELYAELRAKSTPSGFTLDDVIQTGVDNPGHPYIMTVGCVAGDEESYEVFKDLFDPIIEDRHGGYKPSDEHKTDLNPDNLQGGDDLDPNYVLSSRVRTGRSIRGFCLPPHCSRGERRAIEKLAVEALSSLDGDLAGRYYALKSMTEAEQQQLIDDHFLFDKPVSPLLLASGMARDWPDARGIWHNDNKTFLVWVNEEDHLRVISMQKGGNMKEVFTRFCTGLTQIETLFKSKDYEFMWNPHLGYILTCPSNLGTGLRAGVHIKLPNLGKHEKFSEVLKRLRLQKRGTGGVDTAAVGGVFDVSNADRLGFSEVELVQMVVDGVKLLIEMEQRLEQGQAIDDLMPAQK
Sequence of UniProt Q13111 (Q13111 whole entry, looked up): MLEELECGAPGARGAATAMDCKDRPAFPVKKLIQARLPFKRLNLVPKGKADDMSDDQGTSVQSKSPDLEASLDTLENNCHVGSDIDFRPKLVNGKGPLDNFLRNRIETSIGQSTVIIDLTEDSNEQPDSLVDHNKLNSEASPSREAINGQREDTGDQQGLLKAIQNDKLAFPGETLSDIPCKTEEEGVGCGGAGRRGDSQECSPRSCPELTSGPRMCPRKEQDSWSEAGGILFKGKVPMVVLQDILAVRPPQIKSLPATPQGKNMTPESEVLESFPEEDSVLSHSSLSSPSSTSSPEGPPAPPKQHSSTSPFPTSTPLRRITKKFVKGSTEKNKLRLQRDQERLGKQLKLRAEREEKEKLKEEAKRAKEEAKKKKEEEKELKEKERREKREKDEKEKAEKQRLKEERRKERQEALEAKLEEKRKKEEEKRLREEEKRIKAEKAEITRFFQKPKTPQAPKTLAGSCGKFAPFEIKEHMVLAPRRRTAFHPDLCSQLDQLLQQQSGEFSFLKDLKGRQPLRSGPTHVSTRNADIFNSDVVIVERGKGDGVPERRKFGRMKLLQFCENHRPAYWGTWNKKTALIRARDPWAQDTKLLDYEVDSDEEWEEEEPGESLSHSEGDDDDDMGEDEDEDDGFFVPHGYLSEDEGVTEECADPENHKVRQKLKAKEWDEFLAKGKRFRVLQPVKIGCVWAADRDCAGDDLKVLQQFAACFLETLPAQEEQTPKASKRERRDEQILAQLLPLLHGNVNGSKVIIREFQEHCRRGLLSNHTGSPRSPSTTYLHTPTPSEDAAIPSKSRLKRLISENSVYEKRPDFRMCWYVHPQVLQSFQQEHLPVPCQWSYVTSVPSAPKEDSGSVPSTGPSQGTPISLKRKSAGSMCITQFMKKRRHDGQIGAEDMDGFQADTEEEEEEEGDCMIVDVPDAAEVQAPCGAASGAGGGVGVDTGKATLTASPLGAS
Sequence of UniProt Q8N4Q1 (Q8N4Q1 whole entry, looked up): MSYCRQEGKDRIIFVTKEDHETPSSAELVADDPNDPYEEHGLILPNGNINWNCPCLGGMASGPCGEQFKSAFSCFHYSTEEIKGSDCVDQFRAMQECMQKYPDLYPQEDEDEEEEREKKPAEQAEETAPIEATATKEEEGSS
Sequence of UniProt Q9BWU1 (Q9BWU1 whole entry, looked up): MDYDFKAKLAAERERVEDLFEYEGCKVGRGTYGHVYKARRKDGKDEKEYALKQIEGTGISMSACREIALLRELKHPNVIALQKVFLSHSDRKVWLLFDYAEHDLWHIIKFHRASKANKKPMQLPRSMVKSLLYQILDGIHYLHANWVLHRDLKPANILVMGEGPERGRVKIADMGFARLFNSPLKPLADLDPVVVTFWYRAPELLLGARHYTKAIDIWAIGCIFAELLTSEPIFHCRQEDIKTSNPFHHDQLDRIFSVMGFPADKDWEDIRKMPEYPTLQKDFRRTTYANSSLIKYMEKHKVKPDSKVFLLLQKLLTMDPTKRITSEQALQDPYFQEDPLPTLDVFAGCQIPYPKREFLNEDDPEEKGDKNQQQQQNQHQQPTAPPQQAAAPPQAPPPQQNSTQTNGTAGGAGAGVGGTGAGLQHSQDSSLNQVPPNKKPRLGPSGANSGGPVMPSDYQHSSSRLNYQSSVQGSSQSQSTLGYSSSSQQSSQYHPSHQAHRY
Sequence of UniProt Q6UUV9 (Q6UUV9 whole entry, looked up): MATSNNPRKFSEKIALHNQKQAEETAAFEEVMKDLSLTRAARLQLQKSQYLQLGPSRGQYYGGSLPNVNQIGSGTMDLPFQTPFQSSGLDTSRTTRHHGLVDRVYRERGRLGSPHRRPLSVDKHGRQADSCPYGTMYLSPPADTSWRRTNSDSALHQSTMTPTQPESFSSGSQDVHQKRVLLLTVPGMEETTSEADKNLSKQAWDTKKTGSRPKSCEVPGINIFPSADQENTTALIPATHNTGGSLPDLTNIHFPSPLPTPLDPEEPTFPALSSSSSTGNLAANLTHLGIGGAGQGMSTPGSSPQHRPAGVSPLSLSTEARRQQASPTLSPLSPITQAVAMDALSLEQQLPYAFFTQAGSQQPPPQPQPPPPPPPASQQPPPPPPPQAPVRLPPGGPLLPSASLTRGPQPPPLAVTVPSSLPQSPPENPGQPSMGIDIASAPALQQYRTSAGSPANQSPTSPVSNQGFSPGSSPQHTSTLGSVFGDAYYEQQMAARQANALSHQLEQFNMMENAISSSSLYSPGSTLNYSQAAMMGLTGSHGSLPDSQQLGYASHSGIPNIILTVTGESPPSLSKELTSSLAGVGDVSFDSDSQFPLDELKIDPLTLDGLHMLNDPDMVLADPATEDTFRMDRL
Sequence of UniProt P50416 (P50416 whole entry, looked up): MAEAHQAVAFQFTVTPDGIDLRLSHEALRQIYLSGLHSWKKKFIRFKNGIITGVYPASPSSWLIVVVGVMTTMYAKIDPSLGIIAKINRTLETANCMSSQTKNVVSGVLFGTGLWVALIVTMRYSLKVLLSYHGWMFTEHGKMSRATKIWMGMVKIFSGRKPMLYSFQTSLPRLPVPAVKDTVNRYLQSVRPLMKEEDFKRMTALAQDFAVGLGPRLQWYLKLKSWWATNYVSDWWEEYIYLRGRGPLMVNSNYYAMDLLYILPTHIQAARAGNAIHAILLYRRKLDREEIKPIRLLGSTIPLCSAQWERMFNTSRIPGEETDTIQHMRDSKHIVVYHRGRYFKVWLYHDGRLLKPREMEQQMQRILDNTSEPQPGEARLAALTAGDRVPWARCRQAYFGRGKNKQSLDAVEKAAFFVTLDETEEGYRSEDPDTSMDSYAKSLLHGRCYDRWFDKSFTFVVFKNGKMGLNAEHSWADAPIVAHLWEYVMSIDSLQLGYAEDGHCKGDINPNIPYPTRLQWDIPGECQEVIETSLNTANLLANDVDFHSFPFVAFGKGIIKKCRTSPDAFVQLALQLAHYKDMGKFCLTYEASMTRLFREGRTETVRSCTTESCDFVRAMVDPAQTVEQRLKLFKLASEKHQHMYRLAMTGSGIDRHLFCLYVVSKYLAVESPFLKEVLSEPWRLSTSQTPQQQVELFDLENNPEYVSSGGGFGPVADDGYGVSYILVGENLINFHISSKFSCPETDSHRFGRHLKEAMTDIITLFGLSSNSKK

Target	log2 fold change [1]	log2 fold change [2]	log2 fold change [3]	log2 fold change [4]	log2 fold change [5]	log2 fold change [6]	log2 fold change [7]	log2 fold change [8]	log2 fold change [9]	log2 fold change [10]	log2 fold change [11]	log2 fold change [12]	log2 fold change [13]	log2 fold change [14]	log2 fold change [15]	log2 fold change [16]	log2 fold change [17]	log2 fold change [18]	log2 fold change [19]	log2 fold change [20]
CSE1L (UniProt P55060)	0.008	-0.063	0.083	-0.067	0.01	-0.174	0.066	0.024	-0.027	-0.003	-0.041	0.039	-0.066	-0.026	-0.08	0.012	-0.005	0.007	-0.101	0.068
CMTR1 (UniProt Q8N1G2)	0.02	0.014	0.011	0.059	0.05	0.025	0.002	0.029	-0.036	-0.002	-0.054	0	-0.059	-0.01	-0.059	0.035	-0.033	0.044	-0.03	0.029
CCZ1 (UniProt P86791)	0.022	-0.278 (active)	0.009	0.005	-0.053	-0.081	-0.039	0.006	-0.036	-0.162	-0.127	0.007	0.024	-0.022	-0.057	-0.098	0.021	0.025	0.043	0.038
CD63 (UniProt P08962)	0.039	-0.076	0.009	-0.013	0.014	-0.023	-0.007	-0.022	0.033	-0.092	-0.069	-0.059	-0.023	0.074	0.021	0.002	-0.047	0.002	0.043	-0.003
CHCHD4 isoform 2 (UniProt Q8N4Q1)	-0.041	0.017	0.156	-0.272	-0.217	-0.079	0.182	0.022	0.069	-0.074	0	0.764 (active)	-0.054	-0.015	-0.121	-0.039	-0.185	-0.059	-0.208	0
CPT1A (UniProt P50416)	0.043	0.546 (active)	0.02	0.047	0.022	0.211	0.161	0.079	0.012	0.322	0.171	0.006	0.058	0.021	-0.042	-0.107	-0.024	-0.036	0.187	-0.05
CIZ1 (UniProt Q9ULV3)	-0.008	-0.097	0.017	-0.079	0.004	-0.121	0.022	0.016	0.005	-0.015	-0.063	0.013	0.016	-0.181	-0.016	-0.063	0.021	-0.066	0.008	0.019
COQ7 (UniProt Q99807)	0.113	-0.163	0.062	0.007	0.067	-0.359 (active)	-0.05	0.019	0.009	-0.181	-0.168	-0.062	0.006	-0.103	-0.006	-0.033	0.055	0.095	0.029	0.055
CKB (UniProt P12277)	0.059	-0.174	0.077	0.053	0.031	-0.109	-0.058	0.021	-0.009	-0.022	0.02	0.02	0.051	0.037	-0.142	-0.008	0.081	0.01	-0.057	0.062
CDK17 isoform 2 (UniProt Q00537)	0.087	-0.082	-0.035	0.076	-0.006	0.057	–	0.126	0.028	–	0.117	0.039	–	–	-0.171	–	-0.07	–	0.037	-0.04
COX7C (UniProt P15954)	0.025	0.147	0.028	–	-0.04	0.043	-0.015	-0.114	-0.072	-0.096	-0.066	-0.077	0.148	-0.041	0.073	-0.158	–	0.366	0.105	0.112
CHAF1A (UniProt Q13111)	-0.015	0.058	-0.058	0.15	0.051	-0.035	–	-0.04	0.025	-0.098	-0.154	-0.04	0.053	0.047	0.016	-0.074	0.006	0.002	0.015	0.034
CRTC1 isoform 2 (UniProt Q6UUV9)	-0.068	-0.016	0.192	–	0.139	0.008	-0.004	-0.076	0.005	-0.11	0.021	-0.093	–	–	-0.034	–	–	-0.079	-0.267	–
CDK19 (UniProt Q9BWU1)	0.042	–	0.03	0.401	-0.089	-0.051	-0.197	0.034	–	0.291	–	-0.014	-0.266	0.297	0.101	0.338	-0.01	-0.054	-0.045	0.112
CEP128 (UniProt Q6ZU80)	0.093	0.056	–	0.157	0.183	–	0.041	-0.07	0.102	–	-0.186	–	–	–	0.046	–	-0.026	–	-0.016	0.143
COMMD1 (UniProt Q8N668)	-0.108	-0.022	-0.092	–	–	0.42 (active)	-0.049	–	0.009	-0.112	-0.162	-0.085	0.009	-0.179	–	-0.057	–	-0.087	-0.016	-0.069
CNN3 (UniProt Q15417)	0.044	–	0.075	-0.066	-0.02	-0.1	0.069	0.15	–	–	0.02	-0.025	-0.066	-0.056	-0.057	0.108	0.023	–	-0.107	0.06
C19orf54 (UniProt Q5BKX5)	-0.026	0.025	0.182	0.127	0.072	-0.073	0.006	0.032	-0.061	-0.091	–	0.007	–	–	-0.175	–	0.03	0.14	0.013	–
